This passage reports growth inhibition results from PubChem BioAssay (NCI).

A short description of the experiment: NCI Yeast Anticancer Drug Screen. Data for the mec2-1 strain (AID 157). The note with it: S. cerevisiae mec2-1 strain, hits give high values. The procedure: Growth inhibition of yeast strains with defined genetic alterations is measured as a screen for potential anti-cancer activity. Selected strains with alterations in DNA damage repair or cell cycle control were exposed to compounds and growth inhibition was measured relative to vehicle treated controls. The strain used in this assay is mec2-1

Where [1] appears, read: at 5.0 µM (retest, dose inferred, filed as 0.5).
Where [2] appears, read: at 50.0 µM (retest, dose inferred, filed as 5.0).

Compounds without any hit were thinned out: in the full panel of roughly 79,000, 15% have a hit. Values without a mark were called inactive. Active and inactive are the calls of the source. No stated cut-off is given here; in the data, active means growth inhibition above about 70%; inactive means the rest.

Take `O=C(O)c1ccccc1C(=O)OC1CCc2ccccc2C1` (stereo not given): the growth inhibition reads like this: (at 1.2 µM) -6%; (at 3.7 µM) -9%; under setting [1], -20%; (at 11.0 µM) -11%; (at 33.0 µM) 13%; under setting [2], 26%. Also, the growth inhibition was 50.1% (at 50.0 µM) and 36% (at 100.0 µM).
With `O=C1C(=O)c2cccc([N+](=O)[O-])c2-c2ccccc21`, the growth inhibition was 5% (at 1.2 µM); 9% (at 3.7 µM); 31% under setting [1]; 10% (at 11.0 µM); 99% (active) (at 33.0 µM); 99% (active) under setting [2]. For the same compound, the growth inhibition is 99.2% (active) (at 50.0 µM) and 97% (active) (at 100.0 µM).
With `CCN(CC)C(=S)SC(=S)N(CC)CC`, the growth inhibition is, setting by setting: (at 1.2 µM) -34%; (at 3.7 µM) -10%; under setting [1], 6%; (at 11.0 µM) 32%; (at 33.0 µM) 97% (active); under setting [2], 48%. In addition, the growth inhibition was 93.7% (active) (at 50.0 µM) and 97% (active) (at 100.0 µM).
As to `O=C(NCCCCN(CCCNC(=O)C(F)(F)F)Cc1ccccc1)C(F)(F)F`, the growth inhibition (at 1.2 µM) was 14%; the growth inhibition (at 3.7 µM) is 11%; the growth inhibition under setting [1] is 14%; the growth inhibition (at 11.0 µM) is 14%; the growth inhibition (at 33.0 µM) was 0%; the growth inhibition under setting [2] was 75% (active). The growth inhibition was -9.05% (at 50.0 µM) and -13% (at 100.0 µM).
As to `Cc1ccc(NC(Nc2ccc(C)cc2C)=C(C(Cl)=C(Cl)Cl)[N+](=O)[O-])c(C)c1`, the growth inhibition is 0% (at 1.2 µM); 5% (at 3.7 µM); 74% (active) under setting [1]; 49% (at 11.0 µM); 99% (active) (at 33.0 µM); 98% (active) under setting [2]. In addition, the growth inhibition runs as follows: (at 50.0 µM) 98.8% (active); (at 100.0 µM) 94% (active).
